RECQ1 helicase – inhibitors of human RECQ1 DNA helicase; RECQ1 DNA unwinding, red fluorescence kinetic read; Potency, µM (series often up to 57.3 µM), for inactives: at the top dose activity, negative = inhibition, hits mostly inhibitors; hit rate 0.54% among 240,000; AID 2549;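 further: plate controls were vehicle for no effect and no enzyme for full effect; nearly all actives have a fitted effect of over 30% in size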
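50 nM RECQ1T1 preincubated 15 min with compound in Tris pH 8.0 buffer with MgCl2, DTT, Tween-20 and 2.5 ug/ml poly(dI-dC); started with 200 nM TAMRA/BHQ-2 forked duplex and 2 mM ATP. Unwinding read as fluorescence (525/598 nm), two reads 2 h apart.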
BLM helicase inh – inhibitors of human Bloom syndrome helicase BLM | recombinant BLM DNA unwinding, fluorescence dequenching | AID 2528 | hit rate 0.2% among 350,000 | Potency, µM (series often up to 56.1 µM), inactives show top-dose activity change, negative = inhibition, hits mostly inhibitors;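 further: plate controls were vehicle for no effect and no enzyme for full effect; nearly all actives have a fitted effect of over 35% in size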
Target sequence (P54132 whole entry, looked up): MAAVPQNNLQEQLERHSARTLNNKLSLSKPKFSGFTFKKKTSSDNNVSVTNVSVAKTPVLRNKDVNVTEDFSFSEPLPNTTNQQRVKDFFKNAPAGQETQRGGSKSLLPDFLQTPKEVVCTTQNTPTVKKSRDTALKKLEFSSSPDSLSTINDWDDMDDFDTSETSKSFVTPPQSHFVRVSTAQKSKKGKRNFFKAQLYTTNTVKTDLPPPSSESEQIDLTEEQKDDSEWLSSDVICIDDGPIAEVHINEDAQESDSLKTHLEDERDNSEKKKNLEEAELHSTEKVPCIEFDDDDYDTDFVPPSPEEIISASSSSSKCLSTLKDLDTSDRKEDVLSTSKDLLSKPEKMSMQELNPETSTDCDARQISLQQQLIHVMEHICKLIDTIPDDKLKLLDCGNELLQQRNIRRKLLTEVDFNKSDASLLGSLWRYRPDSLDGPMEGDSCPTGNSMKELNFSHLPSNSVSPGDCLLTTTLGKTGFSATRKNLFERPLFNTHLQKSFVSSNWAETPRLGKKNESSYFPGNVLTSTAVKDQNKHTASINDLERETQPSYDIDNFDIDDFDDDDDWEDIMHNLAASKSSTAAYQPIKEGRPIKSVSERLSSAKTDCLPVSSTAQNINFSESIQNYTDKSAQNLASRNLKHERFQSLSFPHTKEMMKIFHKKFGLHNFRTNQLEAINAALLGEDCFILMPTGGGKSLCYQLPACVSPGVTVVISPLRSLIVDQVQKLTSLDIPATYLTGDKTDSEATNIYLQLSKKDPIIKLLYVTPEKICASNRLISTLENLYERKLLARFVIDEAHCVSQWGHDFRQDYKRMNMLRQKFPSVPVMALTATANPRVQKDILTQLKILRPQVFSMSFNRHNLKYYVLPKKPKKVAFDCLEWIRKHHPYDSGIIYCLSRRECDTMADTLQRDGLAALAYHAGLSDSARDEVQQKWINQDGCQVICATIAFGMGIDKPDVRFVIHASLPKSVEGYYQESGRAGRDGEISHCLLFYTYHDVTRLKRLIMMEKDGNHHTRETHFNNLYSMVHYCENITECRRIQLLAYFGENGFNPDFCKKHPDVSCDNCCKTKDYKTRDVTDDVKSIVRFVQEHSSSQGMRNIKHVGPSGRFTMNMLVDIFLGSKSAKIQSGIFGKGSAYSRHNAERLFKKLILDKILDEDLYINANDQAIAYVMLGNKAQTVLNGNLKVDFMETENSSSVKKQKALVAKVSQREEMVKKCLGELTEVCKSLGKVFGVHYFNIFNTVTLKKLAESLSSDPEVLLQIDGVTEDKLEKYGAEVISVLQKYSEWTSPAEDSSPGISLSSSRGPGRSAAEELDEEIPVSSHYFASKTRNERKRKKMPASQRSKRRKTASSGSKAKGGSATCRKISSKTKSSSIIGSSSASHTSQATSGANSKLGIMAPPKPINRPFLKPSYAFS
JMJD2E inh – JMJD2E (human) inhibition; JMJD2E catalytic domain, FDH-coupled NADH fluorescence (FDH is formaldehyde dehydrogenase); hit rate 1.6% among 230,000; AID 2147; Potency, µM (highest dose often 57.1 µM), for the others: at the top dose activity change, negative = inhibition, hits mostly inhibitors; active means well fitted inhibition curve with a large enough effect, not every such curve was filed as active; inconclusive means small, poorly fitted or top-dose-only effect, or another doubt; inactive means no such curve, though single readings can be large or run the other way;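 further: 0% = wells with enzyme and -100% = buffer wells without enzyme; nearly all actives have a fitted effect of over 50% in size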
PKM2 act – activators of human pyruvate kinase M2. purified PKM2, Kinase-Glo ATP luminescence, activation; response scale: 0% is enzyme alone, no compound. P14618. hit rate 0.34% among 260,000. Potency, µM (series often up to 57.5 µM), for the others: top-dose activation, most hits filed as activators. AID 1631; further: nearly all actives have a fitted effect of over 55% in size
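ATP formation by purified human PK-M2, quantified via coupled luciferase luminescence after 1 h at room temperature with 0.1 mM ADP and 0.5 mM PEP final.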
APE1 inh – inhibitors of human APE1 endonuclease | recombinant APE1, TAMRA/BHQ-2 abasic DNA cleavage fluorescence | Potency, µM (doses to about 65.8 µM), for inactives: top-dose activity change, negative = inhibition, hits mostly inhibitors | hit rate 0.35% among 350,000;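 further: plate controls were vehicle for no effect and reference inhibitor for full effect; nearly all actives have a fitted effect of over 55% in size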
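Enzyme (0.75 nM final) and test compound are incubated 15 min at room temperature before adding 50 nM quenched THF abasic-site duplex. Cleavage dequenches TAMRA, followed at 525/598 nm over three reads one minute apart.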
Starred values were filed as active, the others as inactive; ! = not confirmed by another sample; [ ] = remark or other dose. Shown is part of a subset that was picked to be rich in hits. Unless noted, the call rests on the fitted dose curve; in most records, active means well fitted curve in the direction sought with a large enough effect; inconclusive means small, poorly fitted or top-dose-only effect, or another doubt; inactive means no such curve, though single readings can be large; an effect the other way counts as inactive or inconclusive. Unless noted, on the % scale 0 is the no-effect control and ±100 the full control effect; potency means the concentration at half of the fitted maximal effect.

What do the screens show for `COc1cc(C(=O)NC(=S)NNC(=O)c2cnccn2)cc(OC)c1OC`?
RECQ1 helicase: 0%; BLM helicase inh: 3%; JMJD2E inh: 11µM*; PKM2 act: 0%; APE1 inh: 1%

Results for CCCC=O ?
RECQ1 helicase: -14%; APE1 inh: 1%

What do the screens show for `CC[n+]1ccccc1/C=C/Nc1ccccc1`?
RECQ1 helicase: -7%; BLM helicase inh: 3%; JMJD2E inh: 18µM*; PKM2 act: 1%; APE1 inh: -1%

How did O=C(O)c1ccc(Nc2nc(-c3cc4ccccc4oc3=O)cs2)cc1O do in these assays?
RECQ1 helicase: -29%; BLM helicase inh: -29%; JMJD2E inh: 20µM*; PKM2 act: -4%; APE1 inh: -7%

How did CCOC(=O)C1OC1c1ccccc1 (stereo not drawn) do in these assays?
RECQ1 helicase: -11%; APE1 inh: -3%

What do the screens show for `CCCCN(CC)S(=O)(=O)c1ccc(C(=O)Nc2nnc(-c3cccs3)o2)cc1`?
RECQ1 helicase: -3%; BLM helicase inh: -4%; JMJD2E inh: 25µM*; PKM2 act: -5%; APE1 inh: 0%

How did Cc1ccc(C2CC(=O)Oc3cc(O)ccc32)cc1 (stereo not drawn) do in these assays?
RECQ1 helicase: 66%[126 µM]; BLM helicase inh: 6%[120 µM]; JMJD2E inh: -5%; PKM2 act: 0%; APE1 inh: -8%[120 µM]

How did CC(=O)Nc1ccccc1O do in these assays?
RECQ1 helicase: 10%; BLM helicase inh: -6%; JMJD2E inh: -10%; PKM2 act: -2%; APE1 inh: 19%

What do the screens show for `CCC(=O)NC(c1cccs1)c1ccc2cccnc2c1O` (stereo not drawn)?
RECQ1 helicase: inactive; BLM helicase inh: -9%; JMJD2E inh: 25µM*; PKM2 act: -4%; APE1 inh: 10%

What do the screens show for `Cc1sc(-n2c(C)cc(/C=C3\SC(=S)NC3=O)c2C)c(C#N)c1C`?
RECQ1 helicase: 28µM*; BLM helicase inh: -29%; JMJD2E inh: 3%; PKM2 act: -3%; APE1 inh: -7%

Results for O=C(Nc1cccc(Cl)c1)c1cc(N=Nc2ccc([N+](=O)[O-])cc2Cl)ccc1O ?
RECQ1 helicase: -5%; BLM helicase inh: 18µM*; JMJD2E inh: -16%; PKM2 act: -39%; APE1 inh: -3%

Results for COc1ccc(N2CC(C(=O)N/N=C/c3cc([N+](=O)[O-])ccc3O)CC2=O)cc1 (stereo not drawn) ?
RECQ1 helicase: 9%; BLM helicase inh: -7%; JMJD2E inh: 25µM*; PKM2 act: 4%; APE1 inh: 4%

What do the screens show for `Cn1c(=O)c2[nH]c(-c3ccccc3Cl)c(O)c2n(C)c1=O`?
RECQ1 helicase: 4%; BLM helicase inh: -8%; JMJD2E inh: 12%; PKM2 act: inconclusive; APE1 inh: 0%

What do the screens show for `O=S(=O)(Nc1ccccc1)c1ccc(-c2csnn2)cc1`?
RECQ1 helicase: -12%; BLM helicase inh: -7%; JMJD2E inh: 4%; PKM2 act: 14µM*; APE1 inh: 4%

How did O=C(NCCc1c[nH]c2ccccc12)c1ccccc1O do in these assays?
RECQ1 helicase: -4%; BLM helicase inh: -10%; APE1 inh: -3%

What do the screens show for `O=C(/C=C\c1ccc(O)c(O)c1)O[C@@H]1C[C@](O)(C(=O)O)C[C@@H](O)[C@@H]1O`?
RECQ1 helicase: -4%[25.9 µM]; BLM helicase inh: 1%[21.4 µM]; JMJD2E inh: 4.5µM*; APE1 inh: -2%[21 µM]

Results for CC(=O)c1ccc(N2CCN(S(=O)(=O)c3ccc4c(c3)CC(C)N4C(=O)C3CCC3)CC2)cc1 (stereo not drawn) ?
BLM helicase inh: -2%

What do the screens show for `C[C@H](NC(=O)/C(C#N)=C/c1ccc(O)c(O)c1)c1ccccc1`?
RECQ1 helicase: -6%; BLM helicase inh: -15%; JMJD2E inh: 7.1µM*; APE1 inh: inconclusive

What do the screens show for `CC1CS(=O)(=O)CCN1/N=C/c1ccc([N+](=O)[O-])o1` (stereo not drawn)?
APE1 inh: 1%[21 µM]

What do the screens show for `O=[N+]([O-])c1ccc(/C=N/N=C/c2ccc([N+](=O)[O-])o2)o1`?
RECQ1 helicase: -8%; BLM helicase inh: -8%; JMJD2E inh: 14µM*; APE1 inh: inconclusive

Results for Cc1nc(C)c(/C(O)=C\c2nc3ccc([N+](=O)[O-])cc3oc2=O)o1 ?
RECQ1 helicase: -10%; BLM helicase inh: -3%; JMJD2E inh: 20µM*; PKM2 act: -4%; APE1 inh: -10%

Results for CCc1ccc(NS(=O)(=O)c2cc3c(cc2C)n(C)c(=O)c(=O)n3C)cc1 ?
BLM helicase inh: 2%; PKM2 act: inconclusive; APE1 inh: 2%

Results for CC(=O)OC(C(=O)c1ccccc1)c1ccccc1 (stereo not drawn) ?
RECQ1 helicase: -12%; APE1 inh: -4%

What do the screens show for `COCc1cc(CN2CCCC2)c(O)c2ncccc12`?
RECQ1 helicase: -3%; BLM helicase inh: -3%; JMJD2E inh: 3.5µM*; PKM2 act: -3%; APE1 inh: -3%

How did CCNc1ccccc(C(=O)/C=C/c2ccc3c(c2)OCO3)c1=O do in these assays?
RECQ1 helicase: inconclusive; BLM helicase inh: -21%; JMJD2E inh: 20µM*; PKM2 act: 27%; APE1 inh: -9%

How did CCOC(=O)[C@H](CCc1ccccc1)N[C@@H](C)C(=O)N1Cc2cc(OC)c(OC)cc2C[C@H]1C(=O)O do in these assays?
APE1 inh: -7%

How did COc1ccc(CNC(=O)c2c(O)c3cccc4c3n(c2=O)CCC4)cc1 do in these assays?
RECQ1 helicase: 8%; BLM helicase inh: -6%; JMJD2E inh: 0.79µM*; PKM2 act: 29%; APE1 inh: -2%

What do the screens show for `O=C(O)c1cccc(-n2cccc2/C=C2/SC(=O)N(CC(=O)N3CCCC3)C2=O)c1`?
BLM helicase inh: -7%; APE1 inh: 13µM*

What do the screens show for `C/C=C\C1=C(CO)C(=O)[C@@H]2OC2C1=O` (stereo partly drawn)?
RECQ1 helicase: 3.5µM*; BLM helicase inh: -5%[12.4 µM]; APE1 inh: 1.6µM*

Results for O=C(NC1CC1)C1=C[C@@H](c2c[nH]c3ccccc23)C[C@@H](OCc2ccc(CO)cc2)O1 ?
RECQ1 helicase: 29%; BLM helicase inh: -3%; JMJD2E inh: 25µM*; PKM2 act: 1%; APE1 inh: 0%

How did O=S(=O)(c1ccc(F)cc1)N1CCC(n2cnc3ccccc32)CC1 do in these assays?
BLM helicase inh: -1%; APE1 inh: 21%

How did Cc1c(O)ccoc1=O do in these assays?
RECQ1 helicase: -9%; BLM helicase inh: 0%; JMJD2E inh: inconclusive; PKM2 act: -5%; APE1 inh: 2%

From PubChem
